# Screening data as filed in PubChem BioAssay.
# Compounds with a hit are over-represented: about 11% of the library has one in this group of screens.
# AMA1 RON2 block = qHTS for Inhibitors of AMA1-RON; Towards Development of Antimalarial Drug Lead: Primary Screen; Plasmodium falciparum AMA1 (3D7) - RON2 peptide interaction; 360,000 compounds, 0.2% hits; AID 720542, 2013; Potency, µM (top dose mostly 58.2 µM), for inactives: at the top dose activity change, negative = inhibition, most hits filed as inhibitors; AlphaScreen AMA1-biotinylated RON2 peptide binding;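 further: 0% = vehicle wells and -100% = peptide control; nearly all actives have a fitted effect of over 45% in size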
#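 AMA1 (3D7) with his tag at 25 nM final met compounds first, then biotinylated RON2 peptide at 25 nM; detection used donor plus acceptor beads, 10 µg/mL apiece, read by AlphaScreen after 30 min at room temperature.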
# AmpC no deterg = qHTS Inhibitors of AmpC Beta-Lactamase (assay without detergent). P00811. AmpC nitrocefin hydrolysis, absorbance 480 nm, 0.0001% Triton. Potency, µM (titrated, usually from 57.1 µM), without a hit: at the highest dose activity change, negative = inhibition, hits mostly inhibitors. 330,000 compounds, 0.52% hits;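 further: plate controls were no compound for no effect and no enzyme for full effect; nearly all actives have a fitted effect of over 20% in size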
# Target sequence (P00811 whole entry, looked up): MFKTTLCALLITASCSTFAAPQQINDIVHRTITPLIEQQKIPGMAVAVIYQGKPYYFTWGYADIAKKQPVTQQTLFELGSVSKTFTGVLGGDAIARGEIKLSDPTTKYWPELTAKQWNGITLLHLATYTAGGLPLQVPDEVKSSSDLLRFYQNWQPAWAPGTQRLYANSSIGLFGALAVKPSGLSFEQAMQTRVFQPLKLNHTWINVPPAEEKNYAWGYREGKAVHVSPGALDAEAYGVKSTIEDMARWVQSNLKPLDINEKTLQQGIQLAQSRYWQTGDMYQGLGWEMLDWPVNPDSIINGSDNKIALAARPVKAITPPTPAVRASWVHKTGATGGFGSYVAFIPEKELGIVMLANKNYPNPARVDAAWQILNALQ
#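 20 mM phosphate pH 7.0 + 0.01% (detergent screen) or 0.0001% Triton X-100; 5.3 nM AmpC reagent; cpd preinc 15 min RT; nitrocefin (800 uM stock) to start; A480 q20 s × 4 min; Activity was normalised to no-enzyme and no-compound control wells.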
# AmpC detergent = qHTS Inhibitors of AmpC Beta-Lactamase (assay with detergent); P00811; AmpC hydrolysis of nitrocefin, absorbance 480 nm, 0.01% Triton; Potency, µM (series often up to 114 µM), for inactives: top-dose activity change, negative = inhibition, hits mostly inhibitors; 370,000 compounds, 0.041% hits; AID 485294, 2010;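 further: 0% = no-compound wells and -100% = no-enzyme wells; nearly all actives have a fitted effect of over 25% in size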
#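 AmpC (5.3 nM in the dispensed reagent) in 20 mM phosphate pH 7.0 with 0.01% (detergent screen) or 0.0001% Triton X-100 was preincubated with compounds for 15 min at room temperature. Nitrocefin was then added from an 800 uM solution, and hydrolysis was followed at 480 nm.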
# HCV inhibitor = qHTS Assay for Inhibitors of Hepatitis C Virus (HCV). Potency, µM (top dose mostly 41.8 µM), without a hit: at the highest dose activity change, negative = inhibition, most hits filed as inhibitors. 340,000 compounds, 3.4% hits. AID 651820, 2012. Huh7.5.1 HCVcc-Cre infection, luciferase reporter, 44 h
#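 A cell-based infection assay in which seeded cells (1,000 per well) receive test compound after 4 h, are inoculated with HCVcc-Cre at approximately 0.5 moi, and are incubated 44 h before luminescence detection.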
# Pf growth 48h = Primary qHTS for delayed death inhibitors of the malarial parasite plastid, 48 hour incubation. P. falciparum luciferase growth in erythrocytes, 48 h. Potency, µM (titrated, usually from 28.7 µM), inactives show top-dose activity change, negative = inhibition, usual class: inhibitors. 310,000 compounds, 5.9% hits. AID 504832, 2011
#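 Erythrocytes infected with P. falciparum carrying an integrated firefly luciferase reporter (2% hematocrit, 0.1% parasitemia final) were exposed to compounds in RPMI 1640 with 0.5% Albumax at 37 C, 5% CO2. Growth inhibition was scored as reduced luminescence.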
# Pf growth 96h = Primary qHTS for delayed death inhibitors of the malarial parasite plastid, 96 hour incubation; P. falciparum luciferase reporter growth, 96 h; Potency, µM (highest dose often 28.7 µM), for the others: at the highest dose activity change, negative = inhibition, actives largely listed as inhibitors; 320,000 compounds, 6.9% hits; AID 504834, 2011
#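 Plates of compound plus infected erythrocytes (2% hematocrit, 0.05% parasitemia final) incubate 96 hours, 37 C, 5% CO2. Detection reagent added; reduced luminescence from the parasites' luciferase reporter flags inhibition.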
# Starred values were filed as active, the others as inactive; ? = inconclusive; . = not tested or not shown; ! = a repeat was not active; [ ] = dose if it differs, or a comment. The call rests on the fitted dose curve; in most records, active means well fitted curve in the direction sought with a large enough effect; inconclusive means small, poorly fitted or top-dose-only effect, or another doubt; inactive means no such curve, though single readings can be large; an effect the other way counts as inactive or inconclusive. Unless noted, on the % scale 0 is the no-effect control and ±100 the full control effect; potency means the concentration at half of the fitted maximal effect.
SMILES,AMA1 RON2 block,AmpC no deterg,AmpC detergent,HCV inhibitor,Pf growth 48h,Pf growth 96h
O=C(COc1ccc(S(=O)(=O)NC2CCCCC2)cc1Cl)Nc1ccc2c(c1)OCO2,0%,-23%,1%,?,.,10µM*
CCOC(=O)c1c(-c2ccc(C)s2)csc1N,1%,-18%[2.29 µM],8%,-12%,-28%,?
COc1ccc(C(=O)NNc2ncnc3c2cnn3-c2cccc(Cl)c2)cc1OC,.,.,4%,.,.,.
Cc1nn(CC(=O)NCc2ccccc2Br)c(=O)c2cc3occc3n12,.,.,-1%,.,.,.
Cc1onc(-c2ccccc2)c1C(=O)OCCOc1ccccc1F,44%,-16%,-2%,?,?,-27%
Clc1cccc(Nc2c3c(nc4ncnn24)CCC3)c1,49%,52%,8%,?,9.3µM*,-29%
CCCCCn1c(CCC(=O)Oc2ccccc2OC)nc2c1c(=O)[nH]c(=O)n2CCCC,-5%,-9%,-15%,18%,.,13µM*
C[C@H](CO)N1C[C@H](C)[C@@H](CN(C)C)Oc2c(NC(=O)Cc3ccccc3)cccc2C1=O,9%,17%,.,0.56µM*,.,.
O=c1c(Cl)c(Cl)cnn1-c1ccccc1,-11%,-20%,-9%,4µM*,-18%,?
COc1cccc(CN2C(=O)c3ccccc3Sc3ccc(C(=O)NCCc4ccc(C)cc4)cc32)c1,.,.,3%,.,.,.
Cc1ccc2cc(CCNC(=O)c3cccc([N+](=O)[O-])c3)c(=O)[nH]c2c1C,1%,-10%,?,23%,-1%,?
O=C(NCC(c1cccs1)N1CCOCC1)c1ccccc1NS(=O)(=O)c1cccc([N+](=O)[O-])c1 (stereo not drawn),-3%,-38%,-11%,-17%,?,?
COc1ccc(CNC(NC(=O)c2ccccc2)(C(F)(F)F)C(F)(F)F)cc1,-13%,-11%,-7%,?,12µM*,?
C=C[C@]1(C)C=C2CCC3[C@](C)(CCC[C@@]3(C)C(=O)O)C2CC1 (stereo partly drawn),6%,-30%,-7%,2.2µM*,-28%,1%
Cc1ccc(NC(=O)c2cc(S(=O)(=O)N3CCCCC3)c[nH]2)cc1F,5%,-27%,-15%,10%,7%,?
COc1cccc(-c2cnc(NCc3ccccc3Cl)n2C)c1,.,.,2%,.,.,.
CCc1ccccc1OC[C@@H](O)CN[C@H]1CCCc2ccccc21,-12%,22%,1%,?,1.9µM*,1.7µM*
CCCS(=O)(=O)N1CC(=O)N(c2cccc(Cl)c2C)C(C)(C(=O)NC2CCCC2)C1 (stereo not drawn),.,.,-5%,.,.,.
O=C(Nc1ccccc1C(=O)OCc1cc(=O)n2c3c(sc2n1)CCCC3)c1ccc(F)cc1,.,.,13%,.,.,.
CC(C)=CCOc1ccc([C@@H]2COc3c(ccc4c3C=CC(C)(C)O4)C2)c(O)c1,-22%,.,.,4.5µM*,.,.
Cc1ccc(Cl)cc1NC(=O)Cn1c(=O)n(CCC(=O)N2CCc3ccccc3C2)c(=O)c2ccccc21,.,.,26%,.,.,.
Oc1ccccc1-c1nc2c3ccccc3c3ccccc3c2[nH]1,17%,-60%,2%,?,9.3µM*,?
COc1ccccc1NC(=O)C(=O)NCCC1CCCCN1S(=O)(=O)c1cccs1 (stereo not drawn),-6%,-25%,9%,?,?,?
C#CCN1C(C)=C(C(=O)OC)C(c2cccc([N+](=O)[O-])c2)C(C(=O)OCC)=C1C (stereo not drawn),-5%,-18%,?,?,13µM*,?
O=C(CNC1CCCCC1)Nc1cccc(C(F)(F)F)c1,-2%,7%,-5%,-4%,-23%,9.3µM*
SMILES,AMA1 RON2 block,AmpC no deterg,AmpC detergent,HCV inhibitor,Pf growth 48h,Pf growth 96h
COc1cc(NC(=O)CSCC(=O)Nc2cccc(C(F)(F)F)c2)c(Cl)cc1Cl,-2%,23%,0%,-17%,?,12µM*
Cc1ccc2cc(-c3noc(C4CCCO4)n3)c(=O)[nH]c2c1 (stereo not drawn),12%,-20%,?,16%,.,?
COc1cccc(C(=O)NC(=S)NCc2ccco2)c1,-4%,-1%,-5%,8%,70%,3.7µM*
CCOC(=O)C1CCN(C(=O)Cn2cnc3sc(C)c(S(=O)(=O)N4CCOCC4)c3c2=O)CC1,-10%,-2%,-4%,9%,1.5µM*,?
COc1ccccc1CCC(=O)N(C)C1CCCN(Cc2ccccc2F)C1 (stereo not drawn),0%,58%,?,-26%,-2%,10µM*
CC(Sc1nnc(COc2ccc([N+](=O)[O-])cc2)n1-c1ccccc1)C(=O)O (stereo not drawn),13%,-15%,1%,17%,-3%,9.3µM*
CSc1ccc(CNC(=O)C2CCN(c3nnc(-n4cccc4CNc4ccc(C)cc4)s3)CC2)cc1,.,.,-6%,.,.,.
N/C(=N\OC(=O)c1ccccc1Cl)c1cccc([N+](=O)[O-])c1,0%,-9%,-18%,9%,284%,-26%
COc1cc2c(C(=O)N3CCN(c4ccc(C)cc4)C(C)C3)cn(CC(C)C)c(=O)c2cc1OC (stereo not drawn),.,.,5%,.,.,.
COc1cc(Nc2nn(-c3ccc(OC(F)(F)F)cc3)nc2C(C)=O)cc(OC)c1,.,.,23%,.,.,.
Cc1ccc(-n2nnc(C(=O)Nc3cc(F)ccc3F)c2C)cc1F,.,.,16%,.,.,.
O=C(COc1ccc(F)cc1)NCC(c1ccc(Cl)cc1)N1CCCCC1 (stereo not drawn),.,.,3%,.,.,.
Cc1cccc(Nc2c3c(nc4ccccc24)CCC3)c1,-22%,-16%,6%,?,12µM*,?
O=[N+]([O-])c1cccnc1S(=O)(=O)c1ccccc1,2%,-4%,1%,?,?,10µM*
CCN(CC)CCCNC(=O)c1c(C)oc2ncnc(N3CCOCC3)c12,.,.,0%,.,.,.
